Experimental findings from PubChem BioAssay AID588335 (The Scripps Research Institute Molecular Screening Center, 2011) are described below.

Out of some 360,000 compounds screened, about 4,500 (1.2%) were called active. Cut-off read from the data, not from the text of the source: active = inhibition above about 30%; inactive = the rest. Shown is part of a subset that was picked to be rich in actives.

The nature of this experiment: GDH-TPI coupling enzyme inhibitors, primary screen, artefact control for M. tuberculosis FBA inhibitor project, biochemical, absorbance, full deck (AID 588335).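 Note: 0% = DMSO wells and 100% = wells lacking the enzyme.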 The conditions noted are these: GDH-TPI coupled enzyme counterscreen, NADH absorbance; at 4.8 µM; hits give high values. (Counterscreens check selectivity or assay interference.)
`Cc1c(C(=O)OC(C)C)sc(NC(=O)c2cccnc2)c1C#N`: the inhibition – broadly, the change of the read-out against control, counted positive when it falls – is 20.9% (inactive).

As to `COc1ccc(N2C(=O)/C(=C\c3ccco3)N=C2SCC(N)=O)cc1Cl`, the inhibition was 8.83% (inactive). Turning to `Cc1c(O)c(C)c2c(c1O)C(=O)C[C@@H](c1ccccc1)O2`, the inhibition was 31% (active). As for `O=C(O)c1ccc2c(=O)n3c(nc2c1)/C(=C/c1ccc(Cl)c([N+](=O)[O-])c1)CC3`, the figure is -3.69% (inactive); as for `COc1ccc([C@H]2CC(=O)C=C(c3ccc(C)cc3)C2)cc1`, 13.4% (inactive). As for `COc1cc(S(=O)(=O)N2CCN(C(=O)C3CC3)CC2)ccc1NC(C)=O`, the figure is 7.35% (inactive). For `CC(C(=O)N(C)CC(=O)Nc1ccccc1C(F)(F)F)N1C(=O)c2ccccc2C1=O` (stereo unspecified), the inhibition is -1.08% (inactive). As for `O=C(Nc1nnc(S(=O)(=O)N2CCCCCC2)s1)c1cccc(Br)c1`, the figure is 16.8% (inactive); as for `O=C1CSC(=S)N1/N=C/c1ccc(O)c([N+](=O)[O-])c1`, 1.6% (inactive). Consider `Cc1ccc2nc(Nc3ncc4c(n3)CC(C)(C)CC4=O)nc(C)c2c1`, for which the inhibition is 1.22% (inactive).

Turning to `O=C(CCCCO)c1ccc(O)c(Cl)c1`, the inhibition is 29.1% (inactive). As for `O=C(Nc1ccc(OC(F)(F)F)cc1)c1ccc2c(c1)no[n+]2[O-]`, the inhibition is 4.41% (inactive). As to `Cc1ccc(Cc2nnc(SCC(=O)Nc3ccc(C)cc3C)[nH]c2=O)cc1`, the inhibition is 4.83% (inactive). Take `Cc1ccc(OCCCC(=O)Nc2ccc(S(=O)(=O)Nc3cc(C)nc(C)n3)cc2)cc1`: the inhibition is -1.42% (inactive).

`CCCNS(=O)(=O)c1ccc(CCC(=O)NCc2cccnc2)cc1`: the inhibition was 1.83% (inactive). For `[O-][N+]12CCCCC1CCCC2CO` (stereo unspecified), the inhibition was -10.3% (inactive).

As to `CC(=O)N[C@@H](C)C(=O)N1CCC(n2nccc2NC(=O)CCCc2ccccc2)CC1`, the inhibition was 8.3% (inactive).

For the molecule `COCCNc1nc(N)c([N+](=O)[O-])c(NCCO)n1`, the inhibition is 26.7% (inactive).

As for `CN1CCN(CCNC(=O)Nc2ccc([N+](=O)[O-])cc2)CC1`, the inhibition was 35.1% (active). Regarding `CCOc1ccc2[nH]c(=O)c(CN(CCCO)C(C)=O)cc2c1`, the inhibition was 10.1% (inactive). Take `CC/C(=N\NC(=O)c1ccccc1O)c1c(O)n(Cc2ccccc2)c(=O)[nH]c1=O`: the inhibition was 57% (active). Consider `Cc1ccc(S(=O)(=O)N2CCOCC2)cc1C(=O)OC1CCCCC1=O` (stereo unspecified), for which the inhibition was -12.1% (inactive).

With `CC(C)Cn1cc(-c2cncc3nccn23)cn1`, the inhibition was 4% (inactive). As for `CCOc1cc(C2/C(=C(/O)c3ccc(S(=O)(=O)N4CCCCC4)cc3)C(=O)C(=O)N2CCOC)ccc1O` (stereo unspecified), the figure is 0.74% (inactive); as for `COc1ccc(NC(=O)C2=CC(c3ccc(OC)c(OC)c3)=NS(=O)(=O)N2C)cc1`, 32.7% (active). As for `Cc1cc(=O)[nH]c(Nc2cccc(Br)c2)n1`, the figure is -6.37% (inactive). Regarding `CC(C)Cc1nc(Cl)c(C#N)c2c1CCC2`, the inhibition is -7.66% (inactive).

As to `COc1ccc(-c2ccc(C(=O)NCCN3CCOCC3)c3occc23)c(C)c1`, the inhibition was -2.68% (inactive). As for `O=C1C2C3C=CC(C4CC34)C2C(=O)N1/N=C/c1ccc(-c2ccccc2[N+](=O)[O-])o1` (stereo unspecified), the figure is 50.6% (active). For the molecule `CC(=O)Nc1ccc(S(=O)(=O)Nc2nc3n(n2)C(c2ccccc2)CC(=O)N3)cc1` (stereo unspecified), the inhibition is 0.72% (inactive). With `CCN(CC)C(=O)CSc1nc2ccccc2n1CC(=O)N1CCN(c2ccccc2OC)CC1`, the inhibition is -6.21% (inactive). Consider `CCCOc1cccc(C(=O)NCCCNC(=O)c2cccnc2)c1`, for which the inhibition is -5.19% (inactive). For the molecule `O=C(NCc1ccco1)/C(=C/c1cccc([N+](=O)[O-])c1)NC(=O)c1ccco1`, the inhibition is -4.48% (inactive). For `O=C(CNC(=O)c1ccccc1)NCC(=O)OCc1ccc(Cl)cc1`, the inhibition is 4.85% (inactive). For `CCn1c(NC(=O)c2nn(C)cc2Br)nc2ccccc21`, the inhibition was 6.37% (inactive). As to `COc1ccc2oc(C(=O)OCC(=O)N(CC(C)C)c3c(N)n(Cc4ccccc4)c(=O)[nH]c3=O)c(C)c2c1`, the inhibition was -3.6% (inactive). In the case of `O=c1cc(N2CCCCC2)c(-c2ccccc2)nn1Cc1cccc(F)c1`, the inhibition is 10.7% (inactive). As for `COc1ccc(CCNC(=O)COC(=O)c2ccc[nH]c2=O)cc1`, the figure is 7.19% (inactive); as for `CC(C)Nc1ccc(-n2nc3ccccc3[n+]2[O-])cc1`, 21.6% (inactive); as for `N=c1ccccn1Cc1ccccc1`, -9.4% (inactive). As to `CCOc1ccc2ccccc2c1/C=N/NC(=O)c1c(C)cc(C)[nH]c1=O`, the inhibition was 11.8% (inactive). Consider `COc1cc(OC)cc(C(=O)Nc2ccc(-c3nc4ccccc4o3)c(O)c2)c1`, for which the inhibition is 31.5% (active). As to `O=C(/C=C/c1ccco1)NC(=S)Nc1ccccc1Br`, the inhibition is 35.7% (active).

For the molecule `CC1CCN(C(=O)c2ccc(S(=O)(=O)Cc3cc(F)ccc3F)c([N+](=O)[O-])c2)CC1`, the inhibition was 2.21% (inactive). As for `CCN(/N=C/c1ccccc1)c1cc(=O)n(C)c(=O)[nH]1`, the figure is 36.7% (active); as for `CC(C)(C)C(=O)c1cnc(Nc2ccccc2)s1`, 35.6% (active); as for `COc1ccc(CCNC2=CC(=O)CC(C)(C)C2)cc1`, 4.76% (inactive).

Regarding `N#CC1(Nc2ccc3c4c(cccc24)CC3)CCCCC1`, the inhibition was 18.6% (inactive). With `CN(Cc1ccccc1)C(=O)COC(=O)/C=C/c1ccc2c(c1)OCO2`, the inhibition is 35% (active). As for `CCOC(=O)c1sc(=S)n(-c2cccc(OC)c2)c1N`, the figure is 33.3% (active). Consider `CCOC(=O)c1cc(S(=O)(=O)NCCc2ccc(OC)c(OC)c2)cn1C`, for which the inhibition is 1.68% (inactive). Take `COc1ccc(/C=C(/NC(=O)c2ccc(C)cc2)c2nc3ccccc3[nH]2)cc1OC`: the inhibition is 46.6% (active). Turning to `CC(=O)N1C(=O)C2(Nc3ccccc3N2)c2ccccc21`, the inhibition was 34.1% (active). For `CCCc1ccc(OCc2ccc(C(=O)N/N=C/c3cccc([N+](=O)[O-])c3)o2)c(OC)c1`, the inhibition is 3.73% (inactive). Take `CCC1CCCCN1S(=O)(=O)Cc1ccccc1Cl` (stereo unspecified): the inhibition is 0.61% (inactive). Turning to `C/C(=C\C(=O)c1cccnc1)Nc1ccc(C)c(C)c1`, the inhibition is 31.1% (active).
